{"source": "ChEMBL document CHEMBL3988442", "about": "“University of Dundee, Small-Polar-MMV Screening Library” (2021)", "note": "The campaign covered roughly 38,000 compounds. About 1,200 (3.2%) showed an effect of 50% or more. The median lay at about -58%. Many of the other results were omitted from the sample, so strong results are more common in it than they were."}
{"tested_on": "Plasmodium falciparum", "assay": "Calibr Malaria Delayed Death Assay SOP", "format": "functional, organism-based", "set-up": "scale not given: in the data most compounds retested in dose-response had high values", "settings": "concentration 4.99e-06 (unit not given; other assays of the set use mol/L)", "units": {"Percent Effect": "%"}}
{"compound": "CN1CCc2c1nc1c(c2N)CCC1", "Percent Effect": -63.1}
{"compound": "Cc1cn2c(n1)C(CNCc1cccc3c1OCO3)CCC2", "note": "(stereo not drawn)", "Percent Effect": 81.04}
{"compound": "CC(C)c1nccn1C1CCCN(C(=O)c2nccnc2N)C1", "note": "(stereo not drawn)", "Percent Effect": -27.69}
{"compound": "Cn1ccnc1SCCNC1CCN(c2nc3ccccc3s2)CC1", "Percent Effect": 58.02}
{"compound": "COc1cccc(CN2CC3(CCNCC3)CCC2=O)c1OC", "Percent Effect": 6.381}
{"compound": "CSc1ccc(OCCN2CCNC(=O)CC2)cc1", "Percent Effect": -70.99}
{"compound": "CCCOc1cc(Cl)c(CN2CCNC(C(=O)NC3CC3)C2)cc1OC", "note": "(stereo not drawn)", "Percent Effect": 74.72}
{"compound": "COc1ccc(-c2nonc2N)cc1", "Percent Effect": -30.35}
{"compound": "CC(C)c1n[nH]c(C2CN(C(=O)c3cc(C(N)=O)cs3)CCO2)n1", "note": "(stereo not drawn)", "Percent Effect": -7.804}
{"compound": "Cc1ccc2c(c1)C(NC(C)C)CC21CCNCC1.Cl", "note": "(stereo not drawn)", "Percent Effect": -48.62}
{"compound": "CCOCCOC(C)C(=O)Nc1ccnn1-c1ccccc1C", "note": "(stereo not drawn)", "Percent Effect": -67.54}
{"compound": "CC(C)C1SCC(=O)Nc2c1cnn2-c1ccc(Cl)cc1F", "note": "(stereo not drawn)", "Percent Effect": -28.94}
{"compound": "CC(C)(C)OC(=O)N1CCN(S(C)(=O)=O)C2(CCCCC2)C1", "Percent Effect": -78.85}
{"compound": "O=C(NC1CC1)N1CCn2c(Cn3cccn3)cnc2C1.O=C(O)C(F)(F)F", "Percent Effect": -67.84}
{"compound": "Cc1nn(C)c(Cl)c1C1CCCN1C(=O)c1cccn1C", "note": "(stereo not drawn)", "Percent Effect": -34.06}
{"compound": "O=C(CC1CCCO1)NCCCC(=O)Nc1ccc(Cl)cc1", "note": "(stereo not drawn)", "Percent Effect": -29.37}
{"compound": "Cc1ccc(C(=O)NCc2cc(F)ccc2N2CCCN(C)CC2)o1", "Percent Effect": 33.96}
{"compound": "CC1c2ncc(Cn3cccn3)n2CCN1Cc1ccccn1.O=C(O)C(F)(F)F.O=C(O)C(F)(F)F", "note": "(stereo not drawn)", "Percent Effect": -97.72}
{"compound": "O=C(c1ncccn1)N1C[C@@H]2COC[C@]2(COc2cccnc2)C1", "Percent Effect": -80.86}
{"compound": "CO[C@H]1CO[C@@]2(CCCN(C(=O)C3CC=CC3)C2)C1", "Percent Effect": -81.44}
{"compound": "O=C(CN1CCS(=O)(=O)CC1)NCc1ccccc1F", "Percent Effect": -87.27}
{"compound": "COc1nccnc1-c1cc(NC2CCNCC2)nc2[nH]ccc12", "Percent Effect": -131.1}
{"compound": "Cc1cccc(C)c1OC1CN(C(=O)C2CC(=O)N(C(C)(C)C)C2)C1", "note": "(stereo not drawn)", "Percent Effect": -9.651}
{"compound": "CN(Cc1ccco1)[C@@H]1CN(Cc2ccc(F)cc2)[C@@H]2CCCO[C@H]12.O=C(O)C(F)(F)F.O=C(O)C(F)(F)F", "Percent Effect": 54.29}
{"compound": "Cc1cccc(CN2CCn3c(C(=O)N(C)C)cnc3C2)c1", "Percent Effect": -123.8}
{"compound": "CCC(=O)N1CCC(c2cncc(Oc3cccnc3)n2)CC1", "Percent Effect": -187.7}
{"compound": "CCN(CC)c1nc(C)cc(C(=O)Nc2cnn(CC)c2)n1", "Percent Effect": -148}
{"compound": "CC(C)Oc1cccc(CC(=O)NC2CCN(CC(N)=O)CC2)c1", "Percent Effect": -80.49}
{"compound": "CCN1CCN(S(=O)(=O)c2cc(C)c(Cl)cc2Cl)CC1", "Percent Effect": 62.85}
{"compound": "O=C(NCc1cccs1)[C@@H]1CC[C@@H]2[C@@H](CCN2CC2CCC2)O1.O=C(O)C(F)(F)F", "Percent Effect": 20.57}
{"compound": "COCCN1C(=O)CC[C@@H]2[C@H]1CCN2S(=O)(=O)c1cccs1", "Percent Effect": -44.47}
{"compound": "COCC1c2c(cnn2C)CCN1C(=O)c1cscn1.O=C(O)C(F)(F)F", "note": "(stereo not drawn)", "Percent Effect": -119.3}
{"compound": "COc1cccc(-c2cc(CN)ccc2F)c1F", "Percent Effect": -75.66}
{"compound": "COc1ccc2c(ccn2CCC(=O)Nc2ccc(C(N)=O)cc2)c1", "Percent Effect": -55.48}
{"compound": "CN(Cc1cn(C2CCNCC2)nn1)CC1CCCO1", "note": "(stereo not drawn)", "Percent Effect": -84.49}
{"compound": "COc1ccc(NC(=O)c2cnc(N3CCN(C)CC3)nc2C)cc1", "Percent Effect": -110.8}
{"compound": "O=C(c1cncc(NCC2COc3ccccc3C2)n1)N1CCCC1", "note": "(stereo not drawn)", "Percent Effect": -147.2}
{"compound": "Cc1cc(C(=O)N2CCN(c3nc4c(C)cccc4s3)CC2)no1", "Percent Effect": -18.05}
{"compound": "CCC(CC)CN1CCN(CC(=O)Nc2ccc3nsnc3c2)CC1", "Percent Effect": 27.19}
{"compound": "O=C(NCC(O)C1CC1)Nc1cnn(Cc2ccccc2)c1", "note": "(stereo not drawn)", "Percent Effect": -47.94}
{"compound": "CCc1c(C)sc2ncnc(N3CC[C@@H](N4CCOCC4)[C@H](O)C3)c12", "Percent Effect": -5.608}
{"compound": "OCC1COCCN(Cc2cc(C3CCCCC3)no2)C1", "note": "(stereo not drawn)", "Percent Effect": -120.4}
{"compound": "CCCn1ncc2c(C(=O)NC(C)Cn3cccn3)cc(C3CC3)nc21", "note": "(stereo not drawn)", "Percent Effect": -124.5}
{"compound": "COCCN(C)C[C@@H]1CN(C(=O)c2cccc(Cl)c2)C[C@@H]1CO", "Percent Effect": -171.8}
{"compound": "Cc1ccc(CN(c2cc(C)nc3nc(C(F)(F)F)nn23)C2CC2)cc1", "Percent Effect": 93.63}
{"compound": "Cc1ccoc1C(=O)N1CCO[C@H]2[C@H](OCc3ccncc3)CC[C@@H]21", "Percent Effect": -118.2}
{"compound": "Cc1nn(C)c(N(C)C)c1CNCC(O)c1ccccc1", "note": "(stereo not drawn)", "Percent Effect": -52.78}
{"compound": "CC(C)NC(=O)[C@@H]1CC[C@@H]2[C@@H](CCN2Cc2cn(C)c3ccccc23)O1.O=C(O)C(F)(F)F", "Percent Effect": 76.85}
{"compound": "COCC1c2c(cnn2C)CCN1Cc1ccco1.O=C(O)C(F)(F)F.O=C(O)C(F)(F)F", "note": "(stereo not drawn)", "Percent Effect": -7.218}
{"compound": "COC1CCN(CCNC(=O)NC(C)c2cccc(Cl)c2)CC1", "note": "(stereo not drawn)", "Percent Effect": 23.1}
{"compound": "CC1CCCN(CCNC(=O)c2ccn(-c3ccc(F)cc3)n2)C1", "note": "(stereo not drawn)", "Percent Effect": 48.64}
{"compound": "Cc1noc(C(C)NC(=O)[C@@H](C)NC(=O)OC(C)(C)C)n1", "note": "(stereo partly drawn)", "Percent Effect": -163.7}
{"compound": "c1ccc(C2CN(C3CC3)CC3(CCN(Cc4ncc[nH]4)CC3)C2)cc1", "note": "(stereo not drawn)", "Percent Effect": 35.37}
{"compound": "COc1cccc(CNc2nc(C)cc(C)n2)c1OC", "Percent Effect": -94.43}
{"compound": "CC(C)N1Cc2c(C(=O)N3CCN(C)CC3)nn(C)c2C1", "Percent Effect": -111.4}
{"compound": "CN1CCN(c2ccccc2CNC(=O)CSC(F)(F)F)CC1", "Percent Effect": 67.15}
{"compound": "c1cnnc(N2CCCC2CNc2ncnc3ccsc23)c1", "note": "(stereo not drawn)", "Percent Effect": -78.5}
{"compound": "O=C(O)C(F)(F)F.c1ccc(NC[C@@H]2CCC[C@@H]3CN(Cc4cc[nH]n4)C[C@@H]32)nc1", "Percent Effect": -36.14}
{"compound": "Cc1nn(C2CCS(=O)(=O)C2)c(O)c1Cc1ccccc1Cl", "note": "(stereo not drawn)", "Percent Effect": -17.18}
{"compound": "CN1CCC2(CC1)CN(C(=O)c1cccnc1)c1ccc(Cl)cc12", "Percent Effect": 55.37}
{"compound": "COc1ccc(Br)cc1CC(=O)N1CCCC1", "Percent Effect": -142.1}
{"compound": "Cc1ccc(CN2CCC3(CCN(Cc4ccncc4)CC3)CC2)cc1", "Percent Effect": 77.61}
{"compound": "CN(Cc1ccncn1)C(=O)C1(Oc2ccc(Cl)cc2)CCNCC1", "Percent Effect": -76.49}
